PubChem BioAssay AID1259249 (Broad Institute, 2017)
Where “and” joins values, the source holds several entries; their conditions need not be identical. Equal entries are not always repeated. About 220 (0.26%) of roughly 86,000 compounds were called active. This is one part of a sample in which actives are shown more often than they occur.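 Rule for the calls: active = mean growth activity at or below -80% and every replicate also at or below -80%; inconclusive = mean at or below -80% but some replicate above -80%; inactive = mean growth activity above -80%.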

Assay: C. difficile growth inhibitors, primary screen, HTS (AID 1259249);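 note: 0% = DMSO wells and -100% = levofloxacin 16 µg/mL wells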
Settings: Clostridium difficile clinical isolate growth, OD600, 24 h; stronger effect = lower value; screened at 16 µg/mL (by protocol)
With `CO[C@H]1CN(C)C(=O)c2ccc(NC(=O)Nc3ccc4c(c3)OCO4)cc2OC[C@H](C)NC[C@H]1C` the growth activity, negative = inhibition was -11.3% (inactive). For `O=C(C[C@H]1CC[C@@H]2[C@H](COC[C@@H](O)CN2C(=O)Nc2ccc(Cl)cc2)O1)NC1Cc2ccccc2C1`, the growth activity, negative = inhibition was -5.66% (inactive) and -5.56% (inactive). For `CC(C)NC(=O)N1[C@@H]2CN(C(=O)C3CCCCC3)c3ccccc3[C@@H]2[C@@H]1CO`, the growth activity, negative = inhibition was -5.28% (inactive). In the case of `CCCNC(=O)C[C@H]1CC[C@H]2[C@@H](COC[C@@H](O)CN2C(=O)Nc2ccc(Cl)c(Cl)c2)O1`, the growth activity, negative = inhibition was -102% (active) and -6.65% (inactive). For `Cc1noc(C)c1S(=O)(=O)N(C)C[C@@H]1OCCCC[C@@H](C)Oc2ccc(NC(=O)c3ccccc3)cc2C(=O)N([C@H](C)CO)C[C@H]1C`, the growth activity, negative = inhibition was 5.17% (inactive). For `COc1ccc(-c2ccc3c(c2)[C@@H]2[C@@H](CCN2C(=O)NC2CCCC2)[C@@H](CO)N3C)cc1`, the growth activity, negative = inhibition was -8.11% (inactive). With `CN(C)CC(=O)N[C@@H]1CC[C@H](CC(=O)NCc2ccc(Cl)cc2)O[C@H]1CO` the growth activity, negative = inhibition was 3.53% (inactive). For `CCCNC(=O)N1CC2(C1)[C@@H](c1ccccc1)[C@@H](CO)N2C(=O)CC1CC1`, the growth activity, negative = inhibition was -0.374% (inactive). With `O=C(C[C@@H]1CC[C@H]2[C@@H](COC[C@@H](O)CN2C(=O)Nc2ccc(Cl)cc2)O1)NC1Cc2ccccc2C1` the growth activity, negative = inhibition was 2% (inactive) and 46.4% (inactive). For `CCCNC(=O)C[C@@H]1CC[C@H]2[C@@H](COC[C@H](O)CN2C(=O)Nc2ccc(Cl)c(Cl)c2)O1`, the growth activity, negative = inhibition was -57.2% (inactive) and -25.4% (inactive). For `COc1ccc(C#Cc2ccc3c(c2)[C@H]2[C@H](CCN2Cc2nccs2)[C@@H](CO)N3)cc1`, the growth activity, negative = inhibition was -3.82% (inactive). For `O=C(C[C@H]1CC[C@H]2[C@@H](COC[C@@H](O)CN2C(=O)Nc2ccc(C(F)(F)F)cc2)O1)NC1Cc2ccccc2C1`, the growth activity, negative = inhibition was -97.2% (active) and 27.2% (inactive). With `O=C(Cc1cccnc1)N1CC(=O)N2[C@@H](CO)[C@@H](c3ccc(C#CC4CCCC4)cc3)[C@@H]2C1` the growth activity, negative = inhibition was -15.5% (inactive). With `CO[C@H]1CN(C)C(=O)c2cc(NC(=O)C3CC3)ccc2OC[C@H](C)N(Cc2ccccc2)C[C@H]1C` the growth activity, negative = inhibition was -3.86% (inactive). With `COCC(=O)N1[C@H](CO)[C@H](c2ccccc2C2=CCCCC2)[C@@H]1C#N` the growth activity, negative = inhibition was -0.454% (inactive). In the case of `CCCNC(=O)N1C[C@H](C)[C@@H](OC)CN(C)C(=O)c2ccc(NS(=O)(=O)CC(F)(F)F)cc2OC[C@@H]1C`, the growth activity, negative = inhibition was -2.19% (inactive). For `CN1c2ccc(Br)cc2[C@@H]2[C@@H](CCN2S(=O)(=O)c2ccc(F)cc2)[C@@H]1CO`, the growth activity, negative = inhibition was 67.3% (inactive). With `COCC#Cc1ccc([C@@H]2[C@H](CO)N3C(=O)CN(C(=O)C4CCC4)C[C@@H]23)cc1` the growth activity, negative = inhibition was -5.13% (inactive). In the case of `COc1ccc2c3c(n(C)c2c1)[C@H](CO)N(Cc1ccccc1)CC31CN(C(=O)c2ccccc2F)C1`, the growth activity, negative = inhibition was 20.3% (inactive). For `O=C(NCC1CC1)[C@@H]1[C@@H](CO)[C@@H]2Cn3c(ccc(-c4ccccc4)c3=O)[C@H]1N2Cc1nccs1`, the growth activity, negative = inhibition was -2.44% (inactive). In the case of `CCCNC(=O)N1CC2(CCN(Cc3ccc(F)cc3)CC2)c2c([nH]c3cc(OC)ccc23)[C@@H]1CO`, the growth activity, negative = inhibition was -2.16% (inactive).
